Assay results taken from PubChem BioAssay.
Calls of active or inactive are those of the source.

Legend:
Albumin (Bos taurus) = Albumin (Bos taurus) (UniProt P02769); experiment: bovine serum albumin binders on microarray, profiling panel, artefact control for SMM control protein annotation, biochemical, small-molecule microarray, Alexa647 label, 635/667 nm fluorescence (AID 1118); conditions: BSA-A647 binding, fluorescence 635 nm, higher = more signal;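 further: score merges 667 nm emission intensity and signal-to-noise per printed compound spot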
Albumin (Bos taurus), sequence (P02769 whole entry, looked up): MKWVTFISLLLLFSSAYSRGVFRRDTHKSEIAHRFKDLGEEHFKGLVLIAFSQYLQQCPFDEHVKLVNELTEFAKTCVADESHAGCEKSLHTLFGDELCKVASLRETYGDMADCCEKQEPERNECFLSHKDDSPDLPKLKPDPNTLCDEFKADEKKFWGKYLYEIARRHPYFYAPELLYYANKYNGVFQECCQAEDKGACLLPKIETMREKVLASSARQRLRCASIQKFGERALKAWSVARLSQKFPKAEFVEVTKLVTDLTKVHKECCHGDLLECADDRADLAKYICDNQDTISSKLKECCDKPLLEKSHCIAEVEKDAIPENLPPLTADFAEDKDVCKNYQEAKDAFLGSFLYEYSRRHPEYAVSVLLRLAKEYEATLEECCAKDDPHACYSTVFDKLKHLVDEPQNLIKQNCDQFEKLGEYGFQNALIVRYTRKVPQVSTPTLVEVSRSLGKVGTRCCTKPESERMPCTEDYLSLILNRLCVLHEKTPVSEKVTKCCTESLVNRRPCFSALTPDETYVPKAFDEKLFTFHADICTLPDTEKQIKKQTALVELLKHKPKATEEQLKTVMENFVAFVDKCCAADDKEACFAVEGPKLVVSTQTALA

[1] = small-molecule microarray binders of probe aXIP, primary screen, biochemical, NeuroSMM set, 635/667 nm fluorescence (AID 1119); conditions: higher = more signal, called active from +8 up or from −8 down;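 further: probe is the protein aXip251-270 applied at 1 µg/mL to compound-printed slides; binding of probe to printed compounds measured as 667 nm fluorescence plus signal to noise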
[2] = small-molecule binders of probe aNOTCH3, primary screen, biochemical, small-molecule microarray, 635/667 nm fluorescence (AID 1120); conditions: higher = more signal;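 further: probe is a biotin-tagged antibody raised against NOTCH3 rather than NOTCH3 protein; score merges spot fluorescence near 667 nm with spot signal to noise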
[3] = small-molecule binders of probe aNOTCH2, primary screen, biochemical, small-molecule microarray, 635/667 nm fluorescence (AID 1121); conditions: higher = more signal;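 further: score merges feature fluorescence read at 667 nm with its signal to noise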
[4] = target: Carbonic anhydrase 2 (Homo sapiens) (UniProt P00918); experiment: CAII small-molecule binders, profiling panel, biochemical, small-molecule microarray, Alexa647-labelled CAII (AID 1122); conditions: CAII-A647 binding fluorescence, higher = more signal
[5] = COS7 lysate on small-molecule microarray, probe aHis, 635 nm (AID 1123); conditions: COS7 cell lysate, fluorescence, higher = more signal;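 further: z-score combines 667nm fluorescence intensity with signal-to-noise per printed compound spot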
[6] = compound binding in COS7 lysate, probe aLAP1, primary screen, cell lysate, small-molecule microarray (AID 1124); conditions: probe aLAP1, fluorescence, higher = more signal;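 further: lysate comes from COS7 cells expressing LAP1 and is applied at 0.3 µg/mL; score merges spot fluorescence near 667 nm with signal-to-noise over triplicate slides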
Sam68 (KHDRBS1) = experiment: Sam68 small-molecule binders, primary screen, biochemical, small-molecule microarray, 635 nm fluorescence (AID 1125); conditions: small-molecule microarray binding, higher = more signal;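 further: score merges 667 nm channel intensity with signal to noise over triplicate slides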
[7] = tested on: Chordin-like protein 2 (CHRDL2); experiment: CHRDL2 small-molecule binders, primary screen, biochemical, small-molecule microarray, 635 nm fluorescence (AID 1126); conditions: small-molecule microarray binding, fluorescence 635 nm; higher = more signal;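 further: printed compound slides probed with Chrdl2 protein at 4 µg/mL for 1 h at 4 C; score merges 667 nm emission intensity with signal to noise over three replicate slides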
[8] = target: Concanavalin-A (Canavalia ensiformis) (UniProt P02866); experiment: ConA small-molecule binders, primary screen, artefact control for SMM control protein annotation, biochemical, small-molecule microarray, Alexa647 label, 635 nm (AID 1127); conditions: ConA-A647 binding fluorescence, higher = more signal;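 further: z combines 667 nm emission intensity with signal-to-noise across three replicate slides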
Concanavalin-A (Canavalia ensiformis), sequence (P02866 whole entry, looked up): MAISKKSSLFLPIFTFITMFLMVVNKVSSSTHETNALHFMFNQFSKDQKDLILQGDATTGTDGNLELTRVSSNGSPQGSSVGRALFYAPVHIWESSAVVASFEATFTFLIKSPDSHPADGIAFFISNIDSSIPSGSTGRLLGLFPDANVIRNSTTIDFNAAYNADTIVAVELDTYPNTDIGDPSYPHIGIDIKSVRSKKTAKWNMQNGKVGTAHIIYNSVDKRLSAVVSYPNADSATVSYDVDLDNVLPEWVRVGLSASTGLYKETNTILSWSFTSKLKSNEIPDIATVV

[9] = anti-His antibody binders, primary screen, artefact control for SMM control protein annotation, biochemical, small-molecule microarray, 635 nm fluorescence (AID 1128); conditions: anti-His Alexa647 antibody binding, higher = more signal;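 further: score merges feature fluorescence with signal-to-noise for each printed compound spot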
[10] = tested on: Human papillomavirus type 1a E7 protein (residues 1-88); experiment: HPV1a E7 small-molecule binders, primary screen, biochemical, small-molecule microarray, residues 1-88, 635 nm (AID 1129); conditions: small-molecule microarray binding, fluorescence 635 nm; higher = more signal
[11] = target: Focal adhesion kinase 1 (Homo sapiens) (UniProt Q05397); experiment: small-molecule microarray binders of FAK, primary screen, biochemical, 635/667 nm fluorescence, BSA, DTT (AID 1130); conditions: PTK2 binding, 635 nm fluorescence, higher = more signal;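 further: composite of spot emission at 667 nm and signal to noise over triplicate slides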
Focal adhesion kinase 1 (Homo sapiens), sequence (Q05397 whole entry, looked up): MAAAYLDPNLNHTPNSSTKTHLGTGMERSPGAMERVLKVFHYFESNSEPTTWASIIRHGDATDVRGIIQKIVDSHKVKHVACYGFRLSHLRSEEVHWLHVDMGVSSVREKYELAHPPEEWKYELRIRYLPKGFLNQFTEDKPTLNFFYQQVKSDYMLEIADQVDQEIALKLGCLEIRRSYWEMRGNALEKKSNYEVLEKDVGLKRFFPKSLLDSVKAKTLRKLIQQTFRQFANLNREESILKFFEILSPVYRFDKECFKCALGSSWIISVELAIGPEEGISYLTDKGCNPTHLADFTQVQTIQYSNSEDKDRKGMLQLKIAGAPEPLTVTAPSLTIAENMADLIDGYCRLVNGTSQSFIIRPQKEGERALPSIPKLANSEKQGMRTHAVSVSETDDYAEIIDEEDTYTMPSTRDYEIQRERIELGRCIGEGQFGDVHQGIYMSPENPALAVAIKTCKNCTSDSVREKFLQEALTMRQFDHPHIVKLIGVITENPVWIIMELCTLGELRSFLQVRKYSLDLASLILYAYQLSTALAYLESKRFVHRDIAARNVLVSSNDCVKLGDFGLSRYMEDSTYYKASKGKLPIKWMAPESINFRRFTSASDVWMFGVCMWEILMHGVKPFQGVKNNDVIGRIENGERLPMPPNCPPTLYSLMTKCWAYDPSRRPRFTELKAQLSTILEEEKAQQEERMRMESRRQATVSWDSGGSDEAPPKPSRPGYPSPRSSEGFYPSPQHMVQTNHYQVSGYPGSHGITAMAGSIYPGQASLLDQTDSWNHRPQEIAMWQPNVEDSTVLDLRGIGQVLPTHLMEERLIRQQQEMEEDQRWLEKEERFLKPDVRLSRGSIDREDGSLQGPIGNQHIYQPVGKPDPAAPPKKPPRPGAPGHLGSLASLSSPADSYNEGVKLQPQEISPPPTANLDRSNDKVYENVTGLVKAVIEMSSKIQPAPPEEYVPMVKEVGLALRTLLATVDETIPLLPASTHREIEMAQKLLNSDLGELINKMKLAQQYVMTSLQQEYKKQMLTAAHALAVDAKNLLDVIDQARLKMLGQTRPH

[12] = tested on: Fibrinogen (Alexa647-labelled); experiment: fibrinogen binders on compound microarrays, profiling panel, artefact control for SMM control-protein annotation, biochemical, small-molecule microarray, 635/667 nm fluorescence (AID 1131); conditions: fibrinogen-A647 binding fluorescence, higher = more signal;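 further: z-score merges 667 nm fluorescence with per-spot signal-to-noise over triplicate slides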
[13] = target: Follistatin (Homo sapiens) (UniProt P19883); experiment: follistatin binders on small-molecule microarrays, primary screen, biochemical, small-molecule microarray, 635/667 nm fluorescence (AID 1132); conditions: FST binding, 635 nm fluorescence, higher = more signal
Follistatin (Homo sapiens), sequence (P19883 whole entry, looked up): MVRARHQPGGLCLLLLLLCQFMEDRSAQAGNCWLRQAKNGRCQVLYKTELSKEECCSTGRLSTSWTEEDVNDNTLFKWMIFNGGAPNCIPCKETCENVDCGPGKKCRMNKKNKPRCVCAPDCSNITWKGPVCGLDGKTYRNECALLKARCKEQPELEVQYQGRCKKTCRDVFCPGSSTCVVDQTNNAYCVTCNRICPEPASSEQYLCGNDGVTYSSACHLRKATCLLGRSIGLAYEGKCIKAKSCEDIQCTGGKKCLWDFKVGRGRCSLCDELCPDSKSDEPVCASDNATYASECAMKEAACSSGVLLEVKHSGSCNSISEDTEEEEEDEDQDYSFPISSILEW

[14] = target: Fibroblast growth factor 2 (Homo sapiens) (UniProt P09038); experiment: FGF2 binders on small-molecule microarrays, primary screen, biochemical, small-molecule microarray, 635/667 nm fluorescence (AID 1133); conditions: small-molecule microarray binding, FGF2, fluorescence 635/667; higher = more signal
Fibroblast growth factor 2 (Homo sapiens), sequence (P09038 whole entry, looked up): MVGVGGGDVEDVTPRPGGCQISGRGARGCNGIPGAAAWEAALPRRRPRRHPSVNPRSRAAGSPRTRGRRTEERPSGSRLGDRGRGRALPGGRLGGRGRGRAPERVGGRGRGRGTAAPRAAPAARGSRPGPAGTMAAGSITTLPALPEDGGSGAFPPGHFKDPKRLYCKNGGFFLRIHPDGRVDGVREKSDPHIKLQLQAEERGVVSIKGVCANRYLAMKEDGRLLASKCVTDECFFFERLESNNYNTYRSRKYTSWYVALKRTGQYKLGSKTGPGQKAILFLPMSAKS

[15] = mitochondrial membrane potential change in A549 cells, profiling panel, cell-based, JC-1 fluorescence, basal, 24 h, 100 nL (AID 1138); conditions: higher = more signal;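 further: A549 lung adenocarcinoma cells under basal conditions with no added stimulus; test concentration not given here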
Lefty1 = Lefty1 binders on small-molecule microarrays, primary screen, biochemical, small-molecule microarray, 635/667 nm fluorescence (AID 1139); conditions: small-molecule microarray binding, fluorescence 635/667; higher = more signal
[16] = tested on: wheat germ agglutinin (Triticum aestivum), Alexa647-labelled; experiment: wheat germ agglutinin binders on compound microarrays, profiling panel, artefact control for SMM control-protein annotation, biochemical, small-molecule microarray, 635/667 nm fluorescence (AID 1140); conditions: WGA-A647 binding, 635 nm fluorescence, higher = more signal;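 further: score merges 667 nm feature emission with signal to noise over triplicate slides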
[17] = target: Luciferin 4-monooxygenase (Photinus pyralis) (UniProt P08659); experiment: firefly luciferase enzyme inhibitors, primary screen, biochemical, luminescence, purified enzyme, 2006 set (AID 1141); conditions: SteadyGlo luminescence, 30 min, higher = more signal, called active from +8 up or from −8 down;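 further: cell-free assay with purified firefly luciferase at 100 ng per well in PBS; test concentration not given here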
Luciferin 4-monooxygenase (Photinus pyralis), sequence (P08659 whole entry, looked up): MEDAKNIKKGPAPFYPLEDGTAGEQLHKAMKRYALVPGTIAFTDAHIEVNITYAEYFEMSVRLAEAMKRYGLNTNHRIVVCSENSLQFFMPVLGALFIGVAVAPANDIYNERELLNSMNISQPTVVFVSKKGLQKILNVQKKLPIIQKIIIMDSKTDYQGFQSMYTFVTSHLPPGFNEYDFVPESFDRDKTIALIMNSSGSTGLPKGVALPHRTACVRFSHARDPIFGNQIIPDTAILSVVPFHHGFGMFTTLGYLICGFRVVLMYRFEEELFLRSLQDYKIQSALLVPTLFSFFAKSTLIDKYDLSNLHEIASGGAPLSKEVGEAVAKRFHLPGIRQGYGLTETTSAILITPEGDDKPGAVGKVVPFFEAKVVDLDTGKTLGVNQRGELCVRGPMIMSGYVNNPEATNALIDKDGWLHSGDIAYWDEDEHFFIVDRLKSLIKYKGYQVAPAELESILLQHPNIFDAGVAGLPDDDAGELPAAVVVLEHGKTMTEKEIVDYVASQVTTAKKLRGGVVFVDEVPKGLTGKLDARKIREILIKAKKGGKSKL

SMILES	composite z-score (Albumin (Bos taurus))	composite Z-score [1]	composite z-score [2]	composite z-score [3]	composite z-score [4]	composite z-score [5]	composite z-score [6]	composite z-score (Sam68 (KHDRBS1))	composite z-score [7]	composite z-score [8]	composite z-score [9]	composite z-score [10]	composite z-score [11]	composite z-score [12]	composite z-score [13]	composite z-score [14]	z-score [15]	composite z-score (Lefty1)	composite z-score [16]	z-score [17]
COc1cccc(-c2cccc(=O)o2)c1	-0.172	2.41 (inactive)	0.366	0.38	0.111	0.175	-0.0345	-0.579	0.683	-0.664	0.0707	-0.0477	-0.0753	-0.51	0.302	0.0278	-0.376	-0.198	0.143	-0.0346 (inactive)
O=C1N(Cc2ccccc2)c2ccccc2[C@@H]2OC(c3ccc(OCCCO)cc3)=N[C@]12CCS(=O)(=O)c1ccccc1	0.272	1.29 (inactive)	0.147	-0.0079	0.626	2.52	-0.276	0.895	0.0187	1.14	0.218	1.2	0.564	0.92	1.15	0.311	-0.311	0.0829	1.19	-1.45 (inactive)
CCC(CC)C(O)C1C=CC2C(=O)NC(=O)C2N1Nc1ccccn1 (stereo not given)	0.958	-0.248 (inactive)	-0.0219	-0.0438	0.763	0.864	-0.019	0.0905	0.416	0.228	0.823	-0.0365	0.268	-0.206	0.872	0.0277	0.693	-0.0021	0.0789	-0.0791 (inactive)
COC(=O)[C@@]1(CCC(=O)OC(C)(C)C)N=C(c2ccc(OCCCO)cc2)O[C@H]1c1ccccc1N=[N+]=[N-]	0.373	0.455 (inactive)	-0.076	-0.127	0.508	1.95	0.333	0.201	-0.436	0.721	0.421	1.17	0.723	0.942	1.24	0.0436	1.01	0.303	0.658	-7.29 (inactive)
O=C(c1ccccc1)N1C(=O)[C@]2(COC(c3ccc(OCCCO)cc3)=N2)Cc2ccccc21	0.368	3.03 (inactive)	0.201	-0.0249	0.566	3.17	0.771	1.29	0.674	1.16	3.28	1.2	0.628	0.988	1.4	1.1	-0.345	0.443	1.12	-1.19 (inactive)
O=C1c2ccccc2[C@](Cc2ccccc2I)(C(=O)NCCN2CCOCC2)[C@H](c2ccc(CO)cc2)N1Cc1ccccc1Cl	0.517	0.322 (inactive)	0.223	0.385	0.652	1.82	0.754	1.31	0.202	1.17	2.09	1.16	0.0936	0.929	1	1.23	1.87	0.526	1.08	-0.593 (inactive)
CC(C)NC(=O)[C@@]1(c2ccc([N+](=O)[O-])cc2)CC(=O)N(C2CCCCC2)[C@@H]1c1ccc(CO)cc1I	0.0092	0.691 (inactive)	-0.0647	0.083	0.421	1.27	0.321	0.93	-0.589	0.347	-0.0568	1.15	0.52	-0.517	-0.315	-0.331	2.97	-0.491	-0.0784	-1.11 (inactive)
C[N+](C)(C)CCCCNC(=O)[C@H]1C[C@H]2C(=O)N3CCC[C@H]3C(=O)N2[C@H]1c1cccc(OCCO)c1	-1.75	-0.166 (inactive)	-0.0663	-0.0942	0.73	0.647	0.815	-0.531	1.3	-0.303	3.3	-1.41	-0.444	-0.944	1.43	1.41	-0.613	0.974	-1.48	-0.677 (inactive)
C=C(C)[C@@H]1CC=C(C(O)C2C=CC3C(=O)N(c4ccccc4)C(=O)C3N2Nc2ccccc2)CC1 (stereo not given in full)	0.889	0.788 (inactive)	0.75	0.405	0.879	2.84	0.736	1.3	0.543	1.13	0.858	1.24	0.0294	0.982	1.22	0.001	-0.369	0.226	1.32	-1.24 (inactive)
O=C1OCCC/C=C\[C@H]2OC34C=CCN(Cc5ccccc5)C(=O)[C@H]3N(CCCO)C(=O)[C@@H]4C12 (stereo not given in full)	-0.937	0.581 (inactive)	-0.327	-0.104	0.948	-0.861	1.59	-0.374	-1.79	-1.53	-0.14	-0.496	-0.66	-1.64	-1.29	-1.08	1.26	-1.28	-0.443	-1.26 (inactive)
O=C1O[C@H](c2ccccc2)[C@H](c2ccccc2)N2[C@H]1[C@@H](C(=O)N1CCCCCCC1)[C@]1(C(=O)Nc3ccc(C#CCCO)cc31)[C@H]2c1ccccc1OCCO	0.536	10.7 (active)	2.31	1.14	1.12	5.54	1.3	1.35	1.7	1.21	3.55	1.36	5.56	1.02	1.58	1.16	0.372	1.93	1.64	-1.35 (inactive)
